{"source": "PubChem BioAssay AID624296", "about": "(National Center for Advancing Translational Sciences (NCATS), 2012)", "note": "The campaign covered roughly 350,000 compounds. About 9,900 (2.8%) were called active. Where a call stands in place of a potency, no number is given. Not shown: some 15% with an inconclusive outcome. Calls come from the whole dose curve; as a rule, active = well fitted activation curve with a large enough effect; inconclusive = small, poorly fitted or top-dose-only effect; inactive = no such curve, though single readings can be large or run the other way. The sample as a whole holds a higher share of actives than the screen did. Potency is the fitted concentration of half-maximal effect.", "data": [{"experiment": "A quantitative high throughput screen for small molecules that induce DNA re-replication in MCF 10a normal breast cells; note: nearly all actives have a fitted effect of over 50% in size.", "details": "MCF 10A DNA re-replication, Hoechst nuclear intensity, 48 h; series mostly up to 46.1 µM", "values": [{"compound": "CN(c1ccccc1)S(=O)(=O)c1cc(C(=O)N2CCN(c3ncccn3)CC2)ccc1Cl", "Potency": "20.6 µM (active)"}, {"compound": "CCOC(=O)c1c(C)oc2cc(Sc3ccccc3)c(O)c(O)c12", "Potency": "inactive"}, {"compound": "O=C(NCC1CCCO1)c1ccc(S(=O)(=O)Nc2ccc(F)cc2)cc1", "note": "(stereo unspecified)", "Potency": "inactive"}, {"compound": "O=C(COC(=O)c1ccc([N+](=O)[O-])o1)NC12CC3CC(CC(C3)C1)C2", "Potency": "inactive"}, {"compound": "Cc1ccc(S(=O)(=O)NCCNC(C)c2ccc(Br)cc2)cc1", "note": "(stereo unspecified)", "Potency": "inactive"}, {"compound": "CC[C@]12c3[nH]c4cc(CCC(=O)N(C)C)ccc4c3CCN1C(=O)[C@@H](CC(=O)NCc1ccco1)C[C@@H]2C(=O)N1CCN(C(=O)c2ccco2)CC1", "Potency": "inactive"}, {"compound": "O=C(NCC1CCCCC1)NCC1CCCCC1", "Potency": "inactive"}, {"compound": "O=C(c1cnccn1)N1CCN(S(=O)(=O)c2cccc(Cl)c2)CC1", "Potency": "inactive"}, {"compound": "CSc1nc(-c2ccccc2)nc(C(Cl)Cl)n1", "Potency": "2.59 µM (active)"}, {"compound": "Cc1ccc(NC(=O)c2cccc(S(=O)(=O)N3CCCc4ccccc43)c2)nc1", "Potency": "inactive"}, {"compound": "C/C(=N\\NC(=S)Nc1ccc(C)cc1)c1cc2ccccc2o1", "Potency": "13 µM (active)"}, {"compound": "Cc1noc(C)c1COc1ccc(C(=O)NCCOc2ccccc2)cc1", "Potency": "inactive"}, {"compound": "Cc1ccc(CCNC(=O)c2ccc3nc4ccccc4c(=O)n3c2)cc1", "Potency": "inactive"}, {"compound": "CC1CCN(C(=O)c2ccc(S(=O)(=O)Cc3cc(F)ccc3F)c([N+](=O)[O-])c2)CC1", "Potency": "18.4 µM (active)"}, {"compound": "CCOc1ccc(N2C(=O)CSC2=NC#N)cc1", "Potency": "inactive"}, {"compound": "NC(=S)NN=C1CCCC(C(F)(F)F)C1", "note": "(stereo unspecified)", "Potency": "inactive"}, {"compound": "O=C(Nc1ccccc1F)c1ccc(S(=O)(=O)N2CCCCCC2)cc1", "Potency": "inactive"}, {"compound": "Cc1ccc(CSc2ccc(S(=O)(=O)N3CCCCC3)cn2)cc1", "Potency": "inactive"}, {"compound": "CCC(C(=O)N1CCN(S(=O)(=O)c2sc(C(=O)O)c(C)c2C(=O)O)CC1)c1ccccc1", "note": "(stereo unspecified)", "Potency": "inactive"}, {"compound": "Cc1cccc(NS(=O)(=O)c2ccc(C)c(C(=O)NCc3cccnc3)c2)c1", "Potency": "inactive"}, {"compound": "O=C1[C@@H](c2ccccc2)[C@@H](c2ccccc2)N1c1cccnc1", "Potency": "inactive"}, {"compound": "O=C(CC(O)(C(F)(F)F)C(F)(F)F)Nc1ccc(Cl)c(Cl)c1", "Potency": "5.8 µM (active)"}, {"compound": "CS(=O)(=O)c1ccc(Cl)c(NC(=O)Nc2ccccc2)c1", "Potency": "inactive"}, {"compound": "O=C(Cc1cccc2ccccc12)NCCC1=CCCCC1", "Potency": "inactive"}, {"compound": "Cc1ccc(C(=O)Nc2ccccc2-c2ccccc2)cc1S(=O)(=O)Nc1ccccc1", "Potency": "inactive"}, {"compound": "C/C=C/c1ccc(OCC(=O)OCC(=O)Nc2c(C)nn(-c3ccccc3)c2C)c(OC)c1", "Potency": "inactive"}, {"compound": "O=C(CCNS(=O)(=O)c1ccccc1)NCCCc1ccccc1", "Potency": "inactive"}, {"compound": "O=C(CCCCCCCC(=O)N1CCCCC1)N1CCCCC1", "Potency": "inactive"}, {"compound": "COc1cccc(C(=O)Nc2ccc(N3CCN(C(=O)c4ccco4)CC3)cc2)c1", "Potency": "20.6 µM (active)"}, {"compound": "COc1ccc(OC)c(/C=C/C(=O)OCC(=O)Nc2ccc3c(c2)OCCO3)c1", "Potency": "20.6 µM (active)"}, {"compound": "CCOc1ccc(/C=C(/C#N)c2nnc(N3CCOCC3)n2-c2ccccc2)cc1OC", "Potency": "inactive"}, {"compound": "O=C(CSc1n[nH]c(=O)n1-c1ccccc1)Nc1ccccc1C(F)(F)F", "Potency": "inactive"}, {"compound": "C=CC[C@H](CC(=O)OC(C)(C)C)C(=O)OC[C@H]1CCCN1C(=O)[C@H](CC=C)CC(=O)N(CCO)Cc1ccccc1", "Potency": "inactive"}, {"compound": "CN1c2ccc([N+](=O)[O-])cc2C(C)(C)C12C=Cc1cc(C(=O)O)ccc1O2", "note": "(stereo unspecified)", "Potency": "inactive"}, {"compound": "CC1(C)C(=O)CCC2(C)C1=CCC1C2C(=O)CC2(C)C1CCC2(O)C(=O)CO", "note": "(stereo unspecified)", "Potency": "inactive"}, {"compound": "CC(C)n1c(-c2cccs2)nc2ccccc21", "Potency": "inactive"}, {"compound": "Cc1nc(-c2ccc(F)cc2)c(CC(=O)N(C)CC(=O)Nc2c(C)cccc2C)s1", "Potency": "inactive"}, {"compound": "COc1ccccc1C(=O)c1ccccc1C(=O)c1ccccc1", "Potency": "inactive"}, {"compound": "CCC(=O)Nc1ccc(S(=O)(=O)NCC2CCCO2)cc1", "note": "(stereo unspecified)", "Potency": "inactive"}, {"compound": "CC1CCN(C(=S)c2cccc(O)c2)CC1", "Potency": "1.46 µM (active)"}, {"compound": "O=C(NNC(=O)c1ccc(Cl)nc1)c1ccc(Br)cc1", "Potency": "inactive"}, {"compound": "CCOc1cccc(-n2nnnc2-c2ccc(OC)cc2)c1", "Potency": "6.51 µM (active)"}, {"compound": "Cc1cc(NC(=O)COc2ccccc2C#N)no1", "Potency": "inactive"}, {"compound": "c1ccc(-c2nnc(N3CCOCC3)c3ccccc23)cc1", "Potency": "inactive"}, {"compound": "O=C1CN(C(=O)COC(=O)/C=C/c2ccc(F)cc2)c2ccccc2N1", "Potency": "inactive"}, {"compound": "O=C(CCl)NNc1nc(-c2ccccc2)c2cc(Cl)ccc2n1", "Potency": "inactive"}]}]}
